Measured values reported in PubChem BioAssay (EPA / NIEHS).
Results filed as inconclusive are left out. Active and inactive are the calls of the source. How the source made its calls, unless noted: active means hit-call score of the fitted dose curve at least 0.9, where 1 is the maximum; inactive means score below 0.9.

What was measured:
[1] = read-out: Monocyte Chemoattractant Protein-1 (MCP1), CCL2 (gene 6347); assay: BSK_LPS_MCP1: BioMAP Diversity Plus: LPS Assay for Monocyte Chemoattractant Protein-1 (MCP1) Biomarker Activity (AID 2283081); conditions: primary human HUVEC with PBMC; actives raise or lower the signal;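 on AC50: secreted MCP-1 protein quantified by ELISA in culture supernatant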
In short: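 Human umbilical vein endothelial cells co-cultured with PBMC, LPS-stimulated; secreted MCP-1 measured by ELISA 24 h after compound addition. Bidirectional curve fitting against DMSO baseline; SRB total-protein staining in parallel cultures for cytotoxicity.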

[2] = read-out: Macrophage colony-stimulating factor (MCSF), CSF1 (gene 1435); assay: BSK_LPS_MCSF: BioMAP Diversity Plus: LPS Assay for Macrophage colony-stimulating factor (MCSF) Biomarker Activity (AID 2283083); conditions: primary human HUVEC with PBMC; actives raise or lower the signal
In short: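 HUVEC–PBMC co-culture, M-CSF measured by ELISA 24 h after chemical dosing. Fitted in both directions relative to DMSO as negative control; overt cytotoxicity assessed by SRB total-protein staining in parallel cultures.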

[3] = read-out: Tissue Factor, F3 (gene 2152); assay: BSK_LPS_TissueFactor: BioMAP Diversity Plus: LPS Assay for Tissue Factor Biomarker Activity (AID 2283084); conditions: primary human HUVEC with PBMC; actives raise or lower the signal
In short: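 Human umbilical vein endothelial cells co-cultured with PBMC were dosed with compound. Cell-surface CD142 was measured by ELISA 24 h later. Activity was fitted bidirectionally against DMSO, with SRB total-protein staining in parallel cultures for cytotoxicity.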

[4] = read-out: Tumor necrosis factor (Homo sapiens) (UniProt P01375); assay: BSK_LPS_TNFa: BioMAP Diversity Plus: LPS Assay for Tumour Necrosis Factor alpha (TNFa) Biomarker Activity (AID 2283085); conditions: primary human HUVEC with PBMC; actives raise or lower the signal;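 on AC50: TNFa protein level quantified by ELISA in the co-culture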
In short: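 ELISA-based TNFa endpoint in a human endothelial–PBMC co-culture sampled 24 h post-exposure. Curves were fitted in both directions using DMSO as baseline of activity.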

[5] = read-out: Vascular cell adhesion molecule 1 (VCAM1), VCAM1 (gene 7412); assay: BSK_LPS_VCAM1: BioMAP Diversity Plus: LPS Assay for Vascular cell adhesion molecule 1 (VCAM1) Biomarker Activity (AID 2283086); conditions: primary human HUVEC with PBMC; actives raise or lower the signal
In short: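 Measured by ELISA: VCAM-1 in LPS-activated HUVEC/PBMC co-cultures 24 h after treatment. Values reflect bidirectional fitting with DMSO as baseline.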

CD38, CD38 (gene 952) = assay: BSK_SAg_CD38: BioMAP Diversity Plus: SAg Assay for CD38 Biomarker Activity (AID 2283087); conditions: primary human HUVEC with PBMC; actives raise or lower the signal
In short: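 Measures CD38 on a human endothelial/PBMC co-culture driven by SEB and TSST-1, 24 h after compound exposure, using ELISA with fluorescence detection; DMSO defines baseline for bidirectional curve fitting.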

CD40, CD40 (gene 958) = assay: BSK_SAg_CD40: BioMAP Diversity Plus: SAg Assay for CD40 Biomarker Activity (AID 2283088); conditions: primary human HUVEC with PBMC; actives raise or lower the signal
In short: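 HUVEC plus PBMC co-culture, superantigen-activated, with CD40 read by ELISA 24 h after dosing. Curves fitted in both directions against DMSO. Overt cytotoxicity checked by parallel SRB total-protein staining.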

CD69, CD69 (gene 969) = assay: BSK_SAg_CD69: BioMAP Diversity Plus: SAg Assay for CD69 Biomarker Activity (AID 2283089); conditions: primary human HUVEC with PBMC; actives raise or lower the signal;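 on AC50: cell surface CD69 protein quantified by ELISA with fluorescence detection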
In short: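 ELISA, fluorescence read-out: CD69 on human umbilical vein endothelial cell + PBMC co-culture, 24 h post-dosing. Gain or loss of signal fitted bidirectionally against DMSO baseline.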

[6] = read-out: Monocyte Chemoattractant Protein-1 (MCP1), CCL2 (gene 6347); assay: BSK_SAg_MCP1: BioMAP Diversity Plus: SAg Assay for Monocyte Chemoattractant Protein-1 (MCP1) Biomarker Activity (AID 2283090); conditions: primary human HUVEC with PBMC; actives raise or lower the signal
In short: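 Values derive from bidirectional fitting of ELISA-measured MCP1 against DMSO controls. Readings were taken 24 h after dosing human vascular endothelial cells co-cultured with peripheral blood mononuclear cells under superantigen stimulation.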

[7] = read-out: E-selectin (Homo sapiens) (UniProt P16581); assay: BSK_SAg_Eselectin: BioMAP Diversity Plus: SAg Assay for Eselectin Biomarker Activity (AID 2283091); conditions: primary human HUVEC with PBMC; actives raise or lower the signal
In short: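 Human umbilical vein endothelial cells co-cultured with peripheral blood mononuclear cells, SAg system. E-selectin is measured by ELISA 24 h after dosing and fitted bidirectionally against DMSO. Cytotoxicity is checked by SRB staining of parallel cultures.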

[8] = read-out: Monokine induced gamma interferon (MIG), CXCL9 (gene 4283); assay: BSK_SAg_MIG: BioMAP Diversity Plus: SAg Assay for Monokine induced gamma interferon (MIG) Biomarker Activity (AID 2283092); conditions: primary human HUVEC with PBMC; actives raise or lower the signal
In short: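 ELISA readout of MIG/CXCL9; primary human umbilical vein endothelial cells co-cultured with peripheral blood mononuclear cells; 24 h post-dose; gain/loss fit vs DMSO baseline.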

[9] = BSK_SAg_PBMCCytotoxicity: PBMC Cytotoxicity Assessment in the BioMAP Diversity Plus: SAg Assay (AID 2283093); conditions: primary human HUVEC with PBMC;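 further: fitted both ways against DMSO so a hit may be loss or gain of signal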;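 on AC50: PBMC superantigen activated with SEB plus TSST-1 one hour after compound addition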
In short: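 PBMC viability by Alamar Blue reduction, fluorescence read at 546/580 nm after 6 h dye exposure. Cells were dosed 1 h before SEB plus TSST-1 activation (20 ng/mL final each), then held 90 h; endothelial/PBMC human co-culture.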

[10] = read-out: Interleukin-8 (IL8), CXCL8 (gene 3576); assay: BSK_SAg_IL8: BioMAP Diversity Plus: SAg Assay for Interleukin-8 (IL8) Biomarker Activity (AID 2283094); conditions: primary human HUVEC with PBMC; actives raise or lower the signal
In short: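 Primary human endothelial cells with PBMC, exposed 24 h; IL-8 determined by ELISA, analysed bidirectionally relative to DMSO.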

[11] = BSK_SAg_SRB: Viability Assessment in the BioMAP Diversity Plus: SAg Assay (AID 2283096); conditions: primary human HUVEC with PBMC;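 further: cells read one day after compound addition; hits may be either gain or loss of signal compared with DMSO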
In short: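 Compounds were added to a human vascular co-culture of umbilical vein endothelium and PBMC. After 24 h, parallel cultures were fixed with 10% TCA, stained with 0.1% sulforhodamine B and read at 560 nm. Gain or loss of signal was fitted relative to DMSO.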

[12] = BSK_SAg_Proliferation: Cell Proliferation Assessment in the BioMAP Diversity Plus: SAg Assay (AID 2283095); conditions: primary human HUVEC with PBMC;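 further: relative cell number as total protein by SRB absorbance in sub-confluent culture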
In short: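 A human primary co-culture of umbilical vein endothelium and blood mononuclear cells receives compound; relative cell number is quantified at 96 h by SRB staining and 560 nm absorbance, with DMSO-referenced bidirectional curve fitting.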

[13] = target: human CYP2B6, CYP2B6 (gene 1555) (UniProt P20813); assay: NVS_ADME_hCYP2B6: NovaScreen (NVS) CYP450-related Enzyme Activity (ADME) Assay for human CYP2B6 (AID 2283101; active means hit-call score of the fitted dose curve at least 0.9, where 1 is the maximum)
In short: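 Fluorescence-based enzyme activity of recombinant human CYP2B6, measured 1 h post-dose against acetonitrile vehicle baseline. Screened at a single concentration of 10 uM in duplicate before concentration-response follow-up.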

[14] = target: human CYP1A2, CYP1A2 (gene 1544) (UniProt P05177); assay: NVS_ADME_hCYP1A2: NovaScreen (NVS) CYP450-related Enzyme Activity (ADME) Assay for human CYP1A2 (AID 2283102; active means hit-call score of the fitted dose curve at least 0.9, where 1 is the maximum;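 on AC50: potency for inhibition since loss of fluorescence marks reduced CYP1A2 activity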)
In short: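 Recombinant human CYP1A2 from insect cells, cell-free, fluorogenic substrate; read 0.5 h after dosing with loss of fluorescence signal indicating inhibition. Primary screen in duplicate at 10 uM, acetonitrile as negative control.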

[15] = target: human CYP2A6, CYP2A6 (gene 1548) (UniProt P11509); assay: NVS_ADME_hCYP2A6: NovaScreen (NVS) CYP450-related Enzyme Activity (ADME) Assay for human CYP2A6 (AID 2283099; active means hit-call score of the fitted dose curve at least 0.9, where 1 is the maximum)
In short: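 Recombinant human CYP2A6 expressed in insect cells, cell-free; fluorogenic substrate turnover read by fluorescence intensity 0.5 h after dosing. Primary screen 10 uM in duplicate, then concentration-response up to 20 uM; acetonitrile as negative control.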

Measured: AC50

Sequence of Tumor necrosis factor (Homo sapiens) (P01375 whole entry, looked up): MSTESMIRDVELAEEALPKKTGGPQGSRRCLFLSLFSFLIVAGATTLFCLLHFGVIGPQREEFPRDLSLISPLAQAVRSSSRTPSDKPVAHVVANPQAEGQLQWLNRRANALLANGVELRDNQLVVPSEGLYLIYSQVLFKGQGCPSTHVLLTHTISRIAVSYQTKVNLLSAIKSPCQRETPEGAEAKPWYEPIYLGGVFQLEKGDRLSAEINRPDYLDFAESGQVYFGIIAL
Sequence of E-selectin (Homo sapiens) (P16581 whole entry, looked up): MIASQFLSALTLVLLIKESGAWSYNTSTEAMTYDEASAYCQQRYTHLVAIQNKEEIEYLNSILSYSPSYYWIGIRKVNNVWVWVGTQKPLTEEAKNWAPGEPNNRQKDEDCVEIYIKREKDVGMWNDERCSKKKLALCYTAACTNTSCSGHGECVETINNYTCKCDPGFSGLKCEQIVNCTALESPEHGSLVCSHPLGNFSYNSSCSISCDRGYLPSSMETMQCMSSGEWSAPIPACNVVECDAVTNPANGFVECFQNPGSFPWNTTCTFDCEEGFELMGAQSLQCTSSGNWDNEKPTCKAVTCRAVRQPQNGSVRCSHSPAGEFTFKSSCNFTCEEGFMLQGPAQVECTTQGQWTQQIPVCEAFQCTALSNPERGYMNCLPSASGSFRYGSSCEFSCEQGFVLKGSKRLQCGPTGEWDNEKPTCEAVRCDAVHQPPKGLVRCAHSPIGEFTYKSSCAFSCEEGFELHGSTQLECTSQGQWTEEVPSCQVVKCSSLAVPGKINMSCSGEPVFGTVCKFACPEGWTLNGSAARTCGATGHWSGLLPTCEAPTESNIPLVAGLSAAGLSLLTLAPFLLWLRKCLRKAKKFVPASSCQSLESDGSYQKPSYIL
Sequence of human CYP1A2, CYP1A2 (gene 1544) (P05177 whole entry, looked up): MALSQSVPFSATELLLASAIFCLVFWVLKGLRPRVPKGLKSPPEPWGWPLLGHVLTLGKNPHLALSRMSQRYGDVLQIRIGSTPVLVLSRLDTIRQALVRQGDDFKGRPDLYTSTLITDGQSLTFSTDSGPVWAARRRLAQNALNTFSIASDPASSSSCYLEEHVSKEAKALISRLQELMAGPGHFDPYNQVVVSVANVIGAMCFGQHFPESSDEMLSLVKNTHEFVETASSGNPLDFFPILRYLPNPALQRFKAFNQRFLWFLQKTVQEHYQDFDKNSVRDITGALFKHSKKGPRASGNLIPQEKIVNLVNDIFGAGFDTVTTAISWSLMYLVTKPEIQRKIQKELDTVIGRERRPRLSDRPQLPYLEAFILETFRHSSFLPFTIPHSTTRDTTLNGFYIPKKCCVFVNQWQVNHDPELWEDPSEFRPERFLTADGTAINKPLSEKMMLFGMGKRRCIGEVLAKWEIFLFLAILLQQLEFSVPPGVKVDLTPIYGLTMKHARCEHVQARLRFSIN
Sequence of human CYP2A6, CYP2A6 (gene 1548) (P11509 whole entry, looked up): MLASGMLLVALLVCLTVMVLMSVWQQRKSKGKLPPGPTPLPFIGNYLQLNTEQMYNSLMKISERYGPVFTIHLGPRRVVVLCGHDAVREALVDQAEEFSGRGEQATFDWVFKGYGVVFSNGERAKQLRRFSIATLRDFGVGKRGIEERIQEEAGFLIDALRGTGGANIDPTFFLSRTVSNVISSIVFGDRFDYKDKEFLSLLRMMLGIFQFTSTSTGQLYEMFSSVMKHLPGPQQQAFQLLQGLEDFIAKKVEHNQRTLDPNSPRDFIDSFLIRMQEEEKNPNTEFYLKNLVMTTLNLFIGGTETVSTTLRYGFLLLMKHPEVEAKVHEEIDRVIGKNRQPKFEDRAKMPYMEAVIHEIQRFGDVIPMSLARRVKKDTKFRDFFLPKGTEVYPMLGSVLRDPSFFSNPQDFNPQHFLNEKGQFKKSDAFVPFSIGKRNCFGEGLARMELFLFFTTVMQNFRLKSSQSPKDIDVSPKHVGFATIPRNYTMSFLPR
Sequence of human CYP2B6, CYP2B6 (gene 1555) (P20813 whole entry, looked up): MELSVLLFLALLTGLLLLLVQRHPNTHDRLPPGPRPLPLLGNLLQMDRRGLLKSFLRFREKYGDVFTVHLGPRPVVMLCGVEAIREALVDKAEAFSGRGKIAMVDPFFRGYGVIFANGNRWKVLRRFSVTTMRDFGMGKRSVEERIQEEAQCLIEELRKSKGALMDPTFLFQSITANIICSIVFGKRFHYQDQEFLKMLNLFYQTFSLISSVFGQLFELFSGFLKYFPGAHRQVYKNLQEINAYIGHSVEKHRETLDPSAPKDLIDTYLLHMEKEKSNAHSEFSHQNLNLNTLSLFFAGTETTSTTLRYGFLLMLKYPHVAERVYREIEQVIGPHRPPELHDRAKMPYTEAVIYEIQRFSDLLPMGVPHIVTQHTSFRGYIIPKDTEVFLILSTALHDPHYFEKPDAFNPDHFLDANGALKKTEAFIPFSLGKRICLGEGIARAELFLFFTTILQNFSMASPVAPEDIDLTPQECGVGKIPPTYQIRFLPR

O=c1ccc2ccccc2o1
not listed: [12] | [13] | [14] | [15]
inactive: all other assays above

CC1(C)NC(=O)N(c2ccc([N+](=O)[O-])c(C(F)(F)F)c2)C1=O
active: [13] 7.49 µM | [14] 5.28 µM
not listed: [3] | [15]
inactive: all other assays above

Cc1ccc2oc(CN(Cc3ccccc3)C(=O)Nc3c(F)cc(F)cc3F)c(-c3ccc(Cl)cc3)c2c1
not listed: [3] | [12] | [13] | [14] | [15]
inactive: all other assays above

CC(=O)N1CCN(c2ccc(OC[C@H]3CO[C@](Cn4ccnc4)(c4ccc(Cl)cc4Cl)O3)cc2)CC1
active: [1] 31 µM | [4] 36.7 µM | [5] 28.1 µM | CD38, CD38 (gene 952) 27.4 µM | CD40, CD40 (gene 958) 24.1 µM | CD69, CD69 (gene 969) 25.4 µM | [6] 30.1 µM | [7] 32.4 µM | [8] 37.7 µM | [9] 33 µM | [10] 26.5 µM | [12] 22.8 µM | [11] 24.7 µM

Clc1ccccc1C(c1ccccc1)(c1ccccc1)n1ccnc1
active: [1] 29.7 µM | [2] 28.3 µM | [3] 31.9 µM | [4] 32.9 µM | [5] 22.4 µM | CD38, CD38 (gene 952) 25.9 µM | CD40, CD40 (gene 958) 20 µM | CD69, CD69 (gene 969) 24.3 µM | [6] 26.1 µM | [7] 14 µM | [8] 35.1 µM | [9] 33.1 µM | [10] 11.6 µM | [11] 24.4 µM
inactive: [15] | [14]
